± gives the standard deviation of the averaged measurements.
Legend:
[1] = tested on: DLD1; test: cell viability (CellTiter-Glo) relative to plate median (fraction of plate median); higher = more viable cells; conditions: 10 µM, treatment time 24 h
Method in brief: (§1)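 Colorectal cancer cells expressing a stably transduced lentiviral TCF/Wnt firefly luciferase reporter were treated in 384-well plates with kinase inhibitor library compounds at a final 10 µM for 24 h. Firefly luciferase or CellTiterGlo luminescence was then read on parallel plates. Well signals were normalised to the plate median (webcellHTS2, additive, no log transformation) and averaged over two independent replicates.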

[2] = tested on: HCT116; test: as above; conditions: 10 µM; treatment time 24 h; reporter: TCF4/Wnt
Method in brief: as §1

[3] = tested on: SW480; test: as above; conditions: 10 µM; treatment time 24 h; reporter: 7TFP
Method in brief: as §1

[4] = tested on: DLD1; test: TCF/Wnt firefly luciferase reporter signal relative to plate median (fraction of plate median); higher = higher Wnt reporter signal; conditions: 10 µM, treatment time 24 h
Method in brief: as §1

[5] = tested on: HCT116; test: as above; conditions: 10 µM; treatment time 24 h; reporter: TCF4/Wnt
Method in brief: as §1

[6] = tested on: SW480; test: as above; conditions: 10 µM; treatment time 24 h; reporter: 7TFP
Method in brief: as §1

SMILES | cell viability ([1]; reporter: 7TFP) | cell viability ([1]; reporter: TCF4/Wnt) | cell viability [2] | cell viability [3] | TCF/Wnt firefly luciferase reporter signal ([4]; reporter: 7TFP) | TCF/Wnt firefly luciferase reporter signal ([4]; reporter: TCF4/Wnt) | TCF/Wnt firefly luciferase reporter signal [5] | TCF/Wnt firefly luciferase reporter signal [6]
Cc1ccc([N+](=O)[O-])cc1S(=O)(=O)N(C)/N=C/c1cnc2ccc(Br)cn12 | 0.887 ± 0.097 | 1.07 ± 0.078 | 0.763 ± 0.23 | 1.13 ± 0.11 | 0.358 ± 0.074 | 0.239 ± 0.0014 | 0.155 ± 0.059 | 0.53 ± 0.24
Cc1[nH]nc2ccc(-c3cncc(OC[C@@H](N)Cc4ccccc4)c3)cc12 | 1.02 ± 0.18 | 1.17 ± 0.05 | 0.755 ± 0.036 | 1.19 ± 0.099 | 0.51 ± 0.029 | 0.189 ± 0.021 | 0.196 ± 0.047 | 0.822 ± 0.042
COc1cc2ncnc(Nc3ccc(F)c(Cl)c3)c2cc1OCCCN1CCOCC1 [Gefitinib (Iressa)] | 0.913 ± 0.069 | 0.968 ± 0.021 | 0.961 ± 0.052 | 0.917 ± 0.03 | 1.005 ± 0.0071 | 0.812 ± 0.18 | 0.76 ± 0.24 | 1.02 ± 0.039
COc1cc(Nc2ncc(F)c(Nc3ccc4c(n3)N(COP(=O)(O)O)C(=O)C(C)(C)O4)n2)cc(OC)c1OC [R788 (Fostamatinib)] | 0.89 ± 0.13 | 0.959 ± 0.046 | 0.888 ± 0.086 | 0.923 ± 0.037 | 0.781 ± 0.21 | 0.831 ± 0.079 | 2.88 ± 0.22 | 0.879 ± 0.079
COC(=O)Nc1ccc(-c2nc(N3CCOCC3)c3cnn(C4CCN(C(=O)OC)CC4)c3n2)cc1 | 1.13 ± 0.014 | 1.13 ± 0.028 | 1.105 ± 0.0071 | 1.11 ± 0.028 | 1.07 ± 0.057 | 0.973 ± 0.053 | 1.23 ± 0.12 | 1.11 ± 0.085
CN(C)c1ccc(-c2nc3ncc(Cl)c(N4CCN(CC(=O)Nc5nccs5)CC4)c3[nH]2)cc1 | 1.1 ± 0.05 | 1.04 ± 0.021 | 1.14 ± 0.028 | 0.96 ± 0.057 | 1.1 ± 0.3 | 1.1 ± 0.31 | 1.26 ± 0.17 | 1.16 ± 0.064
CNC(=O)c1cc(Oc2ccc(NC(=O)Nc3ccc(Cl)c(C(F)(F)F)c3)cc2)ccn1 [Sorafenib (Nexavar)] | 1.11 ± 0.028 | 1.04 ± 0.098 | 1.135 ± 0.0071 | 1.04 ± 0.021 | 0.959 ± 0.2 | 0.883 ± 0.081 | 1.06 ± 0.078 | 1.19 ± 0.057
Oc1c2ccccc2c2c3c(cccc13)N=N2 | 1.06 ± 0.099 | 1.01 ± 0.016 | 1.12 ± 0.021 | 0.931 ± 0.016 | 1.07 ± 0.14 | 1.18 ± 0.014 | 1.34 ± 0.23 | 1.06 ± 0.021
COc1cc2c(Oc3ccc4[nH]c(C)cc4c3F)ncnc2cc1OCCCN1CCCC1 [Cediranib (AZD2171)] | 0.659 ± 0.18 | 0.769 ± 0.054 | 0.658 ± 0.02 | 0.893 ± 0.067 | 0.968 ± 0.51 | 0.801 ± 0.32 | 0.354 ± 0.15 | 0.699 ± 0.12
OCCn1cc(-c2ccc3c(c2)CC/C3=N\O)c(-c2ccncc2)n1 | 1.05 ± 0.15 | 0.992 ± 0.11 | 0.979 ± 0.059 | 1.145 ± 0.0071 | 1.5 ± 0.53 | 1.45 ± 0.085 | 1.62 ± 0.45 | 1.7 ± 0.092
